Experimental data: PubChem BioAssay
Activity calls are given as the source filed them.

Columns and labels:
Albumin (Bos taurus) = Albumin (Bos taurus) (UniProt P02769); assay: bovine serum albumin binders on microarray, profiling panel, artefact control for SMM control protein annotation, biochemical, small-molecule microarray, Alexa647 label, 635/667 nm fluorescence (AID 1118); conditions: BSA-A647 binding, fluorescence 635 nm, higher = more signal;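 also: score merges 667 nm emission intensity and signal-to-noise per printed compound spot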
[1] = small-molecule microarray binders of probe aXIP, primary screen, biochemical, NeuroSMM set, 635/667 nm fluorescence (AID 1119); conditions: higher = more signal, called active from +8 up or from −8 down;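 also: probe is the protein aXip251-270 applied at 1 µg/mL to compound-printed slides; binding of probe to printed compounds measured as 667 nm fluorescence plus signal to noise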
[2] = small-molecule binders of probe aNOTCH3, primary screen, biochemical, small-molecule microarray, 635/667 nm fluorescence (AID 1120); conditions: higher = more signal;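 also: probe is a biotin-tagged antibody raised against NOTCH3 rather than NOTCH3 protein; score merges spot fluorescence near 667 nm with spot signal to noise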
[3] = small-molecule binders of probe aNOTCH2, primary screen, biochemical, small-molecule microarray, 635/667 nm fluorescence (AID 1121); conditions: higher = more signal;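 also: score merges feature fluorescence read at 667 nm with its signal to noise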
[4] = target: Carbonic anhydrase 2 (Homo sapiens) (UniProt P00918); assay: CAII small-molecule binders, profiling panel, biochemical, small-molecule microarray, Alexa647-labelled CAII (AID 1122); conditions: CAII-A647 binding fluorescence, higher = more signal
[5] = COS7 lysate on small-molecule microarray, probe aHis, 635 nm (AID 1123); conditions: COS7 cell lysate, fluorescence, higher = more signal;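 also: z-score combines 667nm fluorescence intensity with signal-to-noise per printed compound spot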
[6] = compound binding in COS7 lysate, probe aLAP1, primary screen, cell lysate, small-molecule microarray (AID 1124); conditions: probe aLAP1, fluorescence, higher = more signal;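 also: lysate comes from COS7 cells expressing LAP1 and is applied at 0.3 µg/mL; score merges spot fluorescence near 667 nm with signal-to-noise over triplicate slides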
Sam68 (KHDRBS1) = assay: Sam68 small-molecule binders, primary screen, biochemical, small-molecule microarray, 635 nm fluorescence (AID 1125); conditions: small-molecule microarray binding, higher = more signal;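 also: score merges 667 nm channel intensity with signal to noise over triplicate slides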
[7] = tested on: Chordin-like protein 2 (CHRDL2); assay: CHRDL2 small-molecule binders, primary screen, biochemical, small-molecule microarray, 635 nm fluorescence (AID 1126); conditions: small-molecule microarray binding, fluorescence 635 nm; higher = more signal;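 also: printed compound slides probed with Chrdl2 protein at 4 µg/mL for 1 h at 4 C; score merges 667 nm emission intensity with signal to noise over three replicate slides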
[8] = target: Concanavalin-A (Canavalia ensiformis) (UniProt P02866); assay: ConA small-molecule binders, primary screen, artefact control for SMM control protein annotation, biochemical, small-molecule microarray, Alexa647 label, 635 nm (AID 1127); conditions: ConA-A647 binding fluorescence, higher = more signal;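 also: z combines 667 nm emission intensity with signal-to-noise across three replicate slides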
[9] = anti-His antibody binders, primary screen, artefact control for SMM control protein annotation, biochemical, small-molecule microarray, 635 nm fluorescence (AID 1128); conditions: anti-His Alexa647 antibody binding, higher = more signal;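 also: score merges feature fluorescence with signal-to-noise for each printed compound spot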
[10] = tested on: Human papillomavirus type 1a E7 protein (residues 1-88); assay: HPV1a E7 small-molecule binders, primary screen, biochemical, small-molecule microarray, residues 1-88, 635 nm (AID 1129); conditions: small-molecule microarray binding, fluorescence 635 nm; higher = more signal
[11] = target: Focal adhesion kinase 1 (Homo sapiens) (UniProt Q05397); assay: small-molecule microarray binders of FAK, primary screen, biochemical, 635/667 nm fluorescence, BSA, DTT (AID 1130); conditions: PTK2 binding, 635 nm fluorescence, higher = more signal;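 also: composite of spot emission at 667 nm and signal to noise over triplicate slides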
[12] = tested on: Fibrinogen (Alexa647-labelled); assay: fibrinogen binders on compound microarrays, profiling panel, artefact control for SMM control-protein annotation, biochemical, small-molecule microarray, 635/667 nm fluorescence (AID 1131); conditions: fibrinogen-A647 binding fluorescence, higher = more signal;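 also: z-score merges 667 nm fluorescence with per-spot signal-to-noise over triplicate slides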
[13] = target: Follistatin (Homo sapiens) (UniProt P19883); assay: follistatin binders on small-molecule microarrays, primary screen, biochemical, small-molecule microarray, 635/667 nm fluorescence (AID 1132); conditions: FST binding, 635 nm fluorescence, higher = more signal
[14] = target: Fibroblast growth factor 2 (Homo sapiens) (UniProt P09038); assay: FGF2 binders on small-molecule microarrays, primary screen, biochemical, small-molecule microarray, 635/667 nm fluorescence (AID 1133); conditions: small-molecule microarray binding, FGF2, fluorescence 635/667; higher = more signal
[15] = mitochondrial membrane potential change in A549 cells, profiling panel, cell-based, JC-1 fluorescence, basal, 24 h, 100 nL (AID 1138); conditions: higher = more signal;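 also: A549 lung adenocarcinoma cells under basal conditions with no added stimulus; test concentration not given here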
Lefty1 = Lefty1 binders on small-molecule microarrays, primary screen, biochemical, small-molecule microarray, 635/667 nm fluorescence (AID 1139); conditions: small-molecule microarray binding, fluorescence 635/667; higher = more signal
[16] = tested on: wheat germ agglutinin (Triticum aestivum), Alexa647-labelled; assay: wheat germ agglutinin binders on compound microarrays, profiling panel, artefact control for SMM control-protein annotation, biochemical, small-molecule microarray, 635/667 nm fluorescence (AID 1140); conditions: WGA-A647 binding, 635 nm fluorescence, higher = more signal;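 also: score merges 667 nm feature emission with signal to noise over triplicate slides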
[17] = target: Luciferin 4-monooxygenase (Photinus pyralis) (UniProt P08659); assay: firefly luciferase enzyme inhibitors, primary screen, biochemical, luminescence, purified enzyme, 2006 set (AID 1141); conditions: SteadyGlo luminescence, 30 min, higher = more signal, called active from +8 up or from −8 down;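 also: cell-free assay with purified firefly luciferase at 100 ng per well in PBS; test concentration not given here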
Chain of Luciferin 4-monooxygenase (Photinus pyralis) (P08659 whole entry, looked up): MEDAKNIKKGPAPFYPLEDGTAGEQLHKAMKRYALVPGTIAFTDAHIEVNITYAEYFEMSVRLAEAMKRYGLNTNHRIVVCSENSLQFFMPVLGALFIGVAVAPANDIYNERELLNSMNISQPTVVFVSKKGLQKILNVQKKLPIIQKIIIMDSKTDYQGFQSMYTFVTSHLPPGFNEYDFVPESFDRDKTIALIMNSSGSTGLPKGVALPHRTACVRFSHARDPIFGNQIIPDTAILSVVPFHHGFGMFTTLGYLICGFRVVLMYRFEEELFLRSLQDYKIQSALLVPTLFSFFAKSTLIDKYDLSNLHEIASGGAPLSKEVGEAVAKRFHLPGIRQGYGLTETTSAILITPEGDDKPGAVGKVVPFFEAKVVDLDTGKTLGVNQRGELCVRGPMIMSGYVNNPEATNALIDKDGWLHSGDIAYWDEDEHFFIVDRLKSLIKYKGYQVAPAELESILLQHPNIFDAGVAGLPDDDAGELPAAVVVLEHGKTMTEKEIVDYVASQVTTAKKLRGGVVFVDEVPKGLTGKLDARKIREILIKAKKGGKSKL

Chain of Follistatin (Homo sapiens) (P19883 whole entry, looked up): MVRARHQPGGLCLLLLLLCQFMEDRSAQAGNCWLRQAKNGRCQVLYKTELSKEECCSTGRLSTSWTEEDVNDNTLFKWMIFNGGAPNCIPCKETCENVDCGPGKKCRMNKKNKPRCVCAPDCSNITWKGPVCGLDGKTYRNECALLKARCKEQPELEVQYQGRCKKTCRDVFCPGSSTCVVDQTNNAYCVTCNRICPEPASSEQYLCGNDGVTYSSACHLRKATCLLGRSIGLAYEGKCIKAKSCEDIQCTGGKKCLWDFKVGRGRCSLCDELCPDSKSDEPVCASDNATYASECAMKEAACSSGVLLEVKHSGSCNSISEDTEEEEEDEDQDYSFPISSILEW
Chain of Fibroblast growth factor 2 (Homo sapiens) (P09038 whole entry, looked up): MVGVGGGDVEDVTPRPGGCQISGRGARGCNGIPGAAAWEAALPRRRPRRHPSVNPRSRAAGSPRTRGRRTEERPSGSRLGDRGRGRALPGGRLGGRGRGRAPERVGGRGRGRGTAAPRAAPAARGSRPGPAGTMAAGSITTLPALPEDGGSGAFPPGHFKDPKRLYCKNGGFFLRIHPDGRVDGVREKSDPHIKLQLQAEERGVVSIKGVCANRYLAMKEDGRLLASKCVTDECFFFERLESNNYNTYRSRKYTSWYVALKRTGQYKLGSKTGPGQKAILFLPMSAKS
Chain of Focal adhesion kinase 1 (Homo sapiens) (Q05397 whole entry, looked up): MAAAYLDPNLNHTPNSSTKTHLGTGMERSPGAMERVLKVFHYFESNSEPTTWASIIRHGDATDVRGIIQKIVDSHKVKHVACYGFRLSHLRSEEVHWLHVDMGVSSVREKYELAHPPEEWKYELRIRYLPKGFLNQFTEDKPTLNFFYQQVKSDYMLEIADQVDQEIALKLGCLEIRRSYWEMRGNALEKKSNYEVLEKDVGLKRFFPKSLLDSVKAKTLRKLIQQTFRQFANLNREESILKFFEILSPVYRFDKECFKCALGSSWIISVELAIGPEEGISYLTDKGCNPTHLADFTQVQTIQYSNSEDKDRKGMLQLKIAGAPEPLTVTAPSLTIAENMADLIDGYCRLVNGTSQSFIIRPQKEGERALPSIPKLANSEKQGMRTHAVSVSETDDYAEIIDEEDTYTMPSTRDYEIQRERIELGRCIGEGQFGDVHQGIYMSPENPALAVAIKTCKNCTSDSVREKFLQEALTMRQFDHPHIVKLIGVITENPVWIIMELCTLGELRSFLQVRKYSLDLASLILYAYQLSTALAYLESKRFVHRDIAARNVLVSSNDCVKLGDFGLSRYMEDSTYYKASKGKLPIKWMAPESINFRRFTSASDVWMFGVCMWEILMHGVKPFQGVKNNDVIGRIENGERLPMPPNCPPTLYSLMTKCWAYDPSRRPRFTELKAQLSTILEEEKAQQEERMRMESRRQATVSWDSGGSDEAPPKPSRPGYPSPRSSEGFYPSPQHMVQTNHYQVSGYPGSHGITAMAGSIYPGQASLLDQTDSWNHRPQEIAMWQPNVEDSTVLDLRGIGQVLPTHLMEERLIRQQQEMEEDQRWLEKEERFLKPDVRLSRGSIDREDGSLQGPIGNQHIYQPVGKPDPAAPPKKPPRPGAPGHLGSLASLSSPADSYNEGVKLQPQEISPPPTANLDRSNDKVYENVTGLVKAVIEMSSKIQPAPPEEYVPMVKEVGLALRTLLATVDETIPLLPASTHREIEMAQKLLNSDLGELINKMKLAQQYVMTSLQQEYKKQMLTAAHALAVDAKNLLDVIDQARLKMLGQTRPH
Chain of Concanavalin-A (Canavalia ensiformis) (P02866 whole entry, looked up): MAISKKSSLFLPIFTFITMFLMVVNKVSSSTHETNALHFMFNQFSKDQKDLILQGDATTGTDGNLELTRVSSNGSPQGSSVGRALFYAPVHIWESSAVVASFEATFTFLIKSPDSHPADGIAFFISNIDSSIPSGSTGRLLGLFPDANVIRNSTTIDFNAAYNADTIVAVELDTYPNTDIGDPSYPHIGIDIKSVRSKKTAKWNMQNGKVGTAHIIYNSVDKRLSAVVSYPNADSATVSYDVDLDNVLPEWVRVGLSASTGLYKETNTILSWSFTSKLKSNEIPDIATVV
Chain of Albumin (Bos taurus) (P02769 whole entry, looked up): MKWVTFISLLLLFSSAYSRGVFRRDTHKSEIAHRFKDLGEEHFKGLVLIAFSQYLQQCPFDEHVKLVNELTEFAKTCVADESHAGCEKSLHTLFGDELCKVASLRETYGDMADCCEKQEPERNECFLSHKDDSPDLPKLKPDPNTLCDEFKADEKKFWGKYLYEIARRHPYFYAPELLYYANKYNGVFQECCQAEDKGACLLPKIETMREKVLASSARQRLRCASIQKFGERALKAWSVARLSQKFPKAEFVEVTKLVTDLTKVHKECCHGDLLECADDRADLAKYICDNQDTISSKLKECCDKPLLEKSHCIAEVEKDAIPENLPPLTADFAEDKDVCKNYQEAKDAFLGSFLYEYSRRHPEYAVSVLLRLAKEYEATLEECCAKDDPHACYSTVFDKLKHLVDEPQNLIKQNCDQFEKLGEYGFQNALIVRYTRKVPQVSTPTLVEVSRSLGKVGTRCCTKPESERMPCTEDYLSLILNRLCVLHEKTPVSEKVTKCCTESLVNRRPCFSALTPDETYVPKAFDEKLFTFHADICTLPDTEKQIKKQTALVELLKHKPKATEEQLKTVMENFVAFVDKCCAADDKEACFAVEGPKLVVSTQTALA

| SMILES | composite z-score (Albumin (Bos taurus)) | composite Z-score [1] | composite z-score [2] | composite z-score [3] | composite z-score [4] | composite z-score [5] | composite z-score [6] | composite z-score (Sam68 (KHDRBS1)) | composite z-score [7] | composite z-score [8] | composite z-score [9] | composite z-score [10] | composite z-score [11] | composite z-score [12] | composite z-score [13] | composite z-score [14] | z-score [15] | composite z-score (Lefty1) | composite z-score [16] | z-score [17] |
| --- | --- | --- | --- | --- | --- | --- | --- | --- | --- | --- | --- | --- | --- | --- | --- | --- | --- | --- | --- | --- |
| CCOC(=O)CCN1C(=O)[C@H]2[C@H]3[C@H](O)[C@H](O)CC(=NNC(=O)OCc4ccc(OC)cc4)[C@H]3CC[C@H]2C1=O | 0.33 | 0.0321 (inactive) | -0.0328 | -0.061 | -0.0767 | 0.205 | -0.0428 | 0.576 | 0.382 | -0.0813 | -0.0305 | 0.568 | 0.0684 | 0.446 | -0.0495 | 0.0077 | -0.734 | 0.161 | 0.282 | 0.624 (inactive) |
| CCOC(=O)CCN1C(=O)[C@H]2[C@H]3[C@H](O)[C@H](O)CC(=NOCC=C(C)CCC=C(C)C)[C@@H]3CC[C@H]2C1=O | 0.275 | -0.754 (inactive) | -0.0043 | -0.154 | 0.003 | 0.0888 | 0.0278 | 0.449 | 0.434 | 1.01 | -0.34 | 0.741 | -0.115 | 0.7 | 0.696 | 0.884 | 0.0237 | 0.537 | 0.132 | 0.597 (inactive) |
| CCOC(=O)[C@H](CC(C)C)NC(=O)CCC1CC(OC(=O)NCc2ccc3c(c2)OCO3)CC2(CCCC(COC(=O)NCCC(C)C)O2)O1 (stereo not given in full) | 0.42 | 0.231 (inactive) | -0.0555 | -0.112 | 0.515 | 0.298 | 0.0199 | -0.557 | -0.085 | -0.746 | 0.348 | -0.438 | 0.0454 | -0.27 | -0.14 | 0.279 | 0.471 | 0.172 | 0.182 | 0.537 (inactive) |
| COC(=O)[C@H](C)NC(=O)CCC1CC(OC(=O)NCc2ccc3c(c2)OCO3)CC2(CCCC(COC(=O)NCCc3ccc(Cl)cc3)O2)O1 (stereo not given in full) | 0.293 | 0.0601 (inactive) | 0.0129 | -0.0974 | 0.0233 | 0.043 | -0.0478 | 0.422 | 1.26 | -0.455 | 1.22 | 0.377 | 0.142 | 0.275 | 0.758 | 0.742 | -0.928 | 0.398 | 0.268 | 0.839 (inactive) |
| O=C1C2=CC[C@H]3C(=O)N(Cc4ccccc4)C(=O)[C@H]3[C@H]2[C@H](O)[C@@H]2O[C@H]12 | -0.356 | 0.0144 (inactive) | -0.199 | -0.167 | 0.0372 | -0.458 | -0.11 | 0.085 | 0.343 | -0.707 | 0.198 | 0.111 | -0.36 | 0.739 | -0.267 | -0.022 | -0.447 | -0.423 | 0.254 | -0.174 (inactive) |
| C[C@H]1CC[C@@H](C(=O)O)N[C@@H]1c1ccc(C#Cc2ccccc2)cc1 | 0.213 | 0.142 (inactive) | 0.0876 | -0.0907 | 0.863 | 0.803 | 0.707 | 1.22 | 1.34 | 1.1 | 1.53 | 1.06 | 0.454 | 0.918 | 1.07 | 0.551 | -2.02 | 0.608 | 1.11 | -9.82 (active) |
| COC(=O)C(C(=O)OC)C1CCCC(=O)C1 (stereo not given) | -0.0912 | 0.499 (inactive) | -0.0391 | -0.0694 | 0.381 | 0.214 | -0.205 | -0.0924 | 0.414 | 0.468 | 0.252 | 0.433 | 0.193 | 0.372 | 0.326 | 0.692 | -1.13 | 0.804 | 0.173 | 0.138 (inactive) |
| CCc1cc2c(nc1CC)CCN(CCC(C)=NOCC[C@@H]1C=C[C@H](OC(C)=O)[C@@H](COC(C)=O)O1)C2 | 0.466 | 0.497 (inactive) | 0.493 | -0.0798 | 0.0943 | -0.119 | 0.277 | 1.23 | 0.412 | 0.446 | 0.345 | -0.19 | 0.174 | -0.0226 | 0.823 | 0.273 | 0.677 | 1.18 | 0.0479 | 0.855 (inactive) |
| CO[C@H]1COC(=O)[C@H](C)COC(=O)[C@H](C)NC(=O)CC=C[C@H]1C | -0.642 | 1.19 (inactive) | -0.131 | -0.0051 | 0.0006 | -0.429 | 0.352 | 1.04 | 1.44 | -0.581 | 0.0849 | -0.375 | -0.315 | -1.01 | 1.41 | 1.43 | 0.763 | 1.36 | -0.729 | -0.403 (inactive) |
| O=C1[C@H]2CCn3c(=O)n(-c4ccccc4)c(=O)n3[C@H]2[C@H](O)[C@@H]2O[C@H]12 | 0.0407 | -0.916 (inactive) | -0.177 | -0.0651 | 0.0463 | 0.178 | -0.34 | -0.319 | 0.37 | 0.218 | -0.0114 | 0.301 | -0.339 | 0.418 | -0.0705 | 0.127 | 0.718 | 0.278 | 0.465 | 0.0786 (inactive) |
| CC(=O)OC[C@H]1O[C@@H](ON=C(C)CCN2CCCCc3nc(C)c(C)cc32)[C@H](OC(C)=O)[C@@H](OC(C)=O)[C@@H]1OC(C)=O | 0.536 | -0.288 (inactive) | 0.0282 | -0.115 | 0.163 | 0.773 | -0.0796 | 1.29 | 1.27 | 0.289 | 0.914 | 0.329 | -0.0665 | 0.736 | 0.89 | 1.14 | -0.66 | 1.17 | 0.162 | 0.949 (inactive) |
